Assay outcomes from PubChem BioAssay.
Hits are enriched below; roughly 9.2% of the tested compounds scored in any of these assays.
SMN2 splice enh: increases expression of the SMN2 splice variant. HEK293 SMN2-luciferase splicing reporter, luminescence, 30-36 h. Potency, µM (highest dose often 46.1 µM), without a hit: at the highest dose activity change, positive = activation, most hits filed as activators. 210,000 compounds, 2.8% hits. AID 1458; note: % of control where 0% means no effect; nearly all actives have a fitted effect of over 55% in size
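HEK293 cells carry an SMN2 minigene-luciferase reporter in which exon 7 inclusion puts luciferase in frame. Cells were seeded at 2000 cells/well, attached for 10-12 hours, then exposed to compounds for 30-36 hours at 37C before ONE-Glo luminescence.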
ELG1 genotoxic: genotoxicity induction in ELG1-luciferase HEK293T cells; HEK293T ELG1-luciferase reporter, luminescence, 16 h; Potency, µM (series often up to 46 µM), for the others: at the top dose activity change, positive = activation, actives largely listed as activators; 330,000 compounds, 1.3% hits; note: % of control where 0% means no effect; nearly all actives have a fitted effect of over 60% in size
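DMSO vehicle served as control against compound-treated ELG1-luciferase HEK293T cells; exposure lasted 16 hr at 37 °C and 5% CO2, followed by ONE-Glo luminescence detection after 30 min.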
FLuc modulator: counter-screen for miR-21 project: firefly luciferase inhibitors or activators; P08659; 360,000 compounds, 6.9% hits; AID 588342; Potency, µM (highest dose often 57.5 µM), for the others: at the top dose activity change, negative = inhibition, hits mostly inhibitors; purified FLuc, Km substrates, luminescence inhibition;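 note: plate controls were vehicle for no effect and reference inhibitor for full effect; nearly all actives have a fitted effect of over 55% in size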
Target sequence (P08659 whole entry, looked up): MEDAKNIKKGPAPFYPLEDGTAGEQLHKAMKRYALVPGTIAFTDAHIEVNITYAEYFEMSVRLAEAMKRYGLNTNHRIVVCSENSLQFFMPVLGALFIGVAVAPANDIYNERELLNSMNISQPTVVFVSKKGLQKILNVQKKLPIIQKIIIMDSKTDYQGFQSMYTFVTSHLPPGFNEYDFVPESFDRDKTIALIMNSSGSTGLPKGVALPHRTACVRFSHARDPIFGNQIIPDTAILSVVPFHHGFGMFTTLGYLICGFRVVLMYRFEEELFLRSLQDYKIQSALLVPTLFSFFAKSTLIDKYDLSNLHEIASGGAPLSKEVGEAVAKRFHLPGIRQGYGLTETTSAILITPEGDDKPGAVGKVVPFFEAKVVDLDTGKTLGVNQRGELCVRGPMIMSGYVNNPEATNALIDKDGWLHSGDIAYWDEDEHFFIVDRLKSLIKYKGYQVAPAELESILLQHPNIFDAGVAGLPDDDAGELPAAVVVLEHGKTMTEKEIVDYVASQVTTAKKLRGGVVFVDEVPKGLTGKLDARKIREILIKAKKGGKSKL
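Purified P. pyralis luciferase (10nM final) with 10uM D-luciferin and 10uM ATP (Km levels) in 50mM Tris acetate pH 7.5, 10mM Mg acetate, 0.01% Tween-20, 0.05% BSA; qHTS 6-point titration, ~60 µM downward; luminescence read.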
ELG1 DNA repair: blocks ELG1-dependent DNA repair in HEK293T cells; HEK293T ELG1-luciferase reporter, luminescence, 16 h; DNA damage induced by 5-fluorouridine; Potency, µM (highest dose often 46.1 µM), without a hit: at the top dose activity change, negative = inhibition, usual class: inhibitors; 330,000 compounds, 2.3% hits; AID 504467; note: % is set by controls: 0 for no effect and ±100 for the full control effect; nearly all actives have a fitted effect of over 55% in size
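Luminescence from the luciferase reporter, measured 30 min after ONE-Glo reagent at room temperature, was the read-out. Beforehand, 2,000 cells per well were exposed for 16 hr at 37 °C to 5-fluorouridine together with compound or vehicle.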
NPC1 promoter act: NPC1 promoter activation; Potency, µM (titrated, usually from 9.22 µM), inactives show top-dose activation, usual class: activators; AID 485313; 320,000 compounds, 2.4% hits; Huh7 NPC1 promoter luciferase reporter, 24 h; note: % of control where 0% means no effect; nearly all actives have a fitted effect of over 60% in size
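Quantitative HTS used a cell-based reporter: Huh7 cells stably bearing the NPC1 promoter upstream of luciferase were treated with compounds for 24 h, and promoter activation was read as luminescence.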
Rab9 prom act: Rab9 promoter activation. Huh7 Rab9 promoter-luciferase reporter, luminescence, 24 h. Potency, µM (series often up to 9.22 µM), for the others: top-dose activation, negative = inhibition, actives largely listed as activators. 320,000 compounds, 2.8% hits. AID 485297; note: % of control where 0% means no effect; nearly all actives have a fitted effect of over 60% in size
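Huh7 cells stably carrying a Rab9 promoter-luciferase reporter, 1500 cells per well in OP-MEM I with 10% FBS, treated with compound 24 hours at 37C. Luciferase activity read by luminescence after 10 minutes with Amplite reagent.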
Active calls of the source: *; ? = inconclusive; / = no result given. Calls come from the whole dose curve; as a rule, active = well fitted curve in the direction sought with a large enough effect; inconclusive = small, poorly fitted or top-dose-only effect, or another doubt; inactive = no such curve, though single readings can be large; an effect the other way counts as inactive or inconclusive. Potency is the fitted concentration of half-maximal effect.

SMILES | SMN2 splice enh | ELG1 genotoxic | FLuc modulator | ELG1 DNA repair | NPC1 promoter act | Rab9 prom act
C/C(CC(=O)Nc1cc(Cl)ccc1Cl)=N\NC(=O)c1ccccc1Br | -6% | 7% | 1% | 3% | -5% | -11%
CCc1ccccc1NC(=O)N1CCc2ccccc2C1 | / | 15% | -16% | ? | -1% | 20%
O=C1c2ccc3c4c(ccc(c24)C(=O)N1c1cccc(O)c1)CC3 | 4% | 2% | 1% | 13% | -6% | -4%
CCOC(=O)c1ccc(-c2nnc(-c3ccc(Cl)cc3Cl)o2)cc1 | 3.5µM* | 16% | 3% | ? | 0.63µM* | 0.5µM*
COC(=O)N/N=C(\C)c1ccc(Br)cc1 | -34% | 10% | ? | ? | 3% | 25%
Cc1nc2nc(-c3ccccc3)cc(=O)n2[nH]1 | ? | ? | 7.6µM* | ? | 17% | 17%
O=C(NCC1CCCO1)c1ccc2nc(N3CCCCC3)sc2c1 (stereo not given) | 0% | ? | 17µM* | ? | 2µM* | ?
Cc1cc(/C=C2\SC(=S)NC2=O)cc(C)c1O | / | 16% | 8.5µM* | ? | 2% | -2%
O=C(Nc1cnc2ccccc2c1)c1cccc(-n2cnnn2)c1 | ? | 10% | 24µM* | ? | 4µM* | 4.5µM*
O=C(COC(=O)C1CCN(c2ccc(C(F)(F)F)cn2)CC1)c1ccccc1 | / | 0% | ? | ? | 0% | 4%
COc1ccccc1CCc1nnc(CCC(=O)N(C)Cc2cccc3cnccc23)o1 | / | 5% | 12µM* | ? | 4µM* | 2.8µM*
O=C(/C=C/c1cn(-c2ccccc2)nc1-c1cccc(Cl)c1)N1CCN(c2ccccn2)CC1 | -50% | -20% | ? | 21µM* | -11% | -6%
Cc1ccc(C2=NNC(=Nc3ccc(F)cc3)SC2)cc1 | -1% | -1% | 17µM* | -3% | 30% | 18%
COc1ccc(-c2cc(C(=O)NC3CCCC3)c3ccccc3n2)cc1 | / | -3% | 6.7µM* | -16% | 14% | 6%
N#Cc1ccc(COc2cccc3cccnc23)cc1 | / | 6% | ? | 13% | 1% | 7%
COc1ccc(-c2ccc(-c3noc(-c4ccccc4F)n3)c(OC)n2)cc1 | 0% | 0% | -4% | 7% | -1% | -1%
CCc1ccc(-c2cc3c(=O)n(CC(=O)NCCCN4CCN(CC)CC4)nc(C)n3n2)cc1 | / | ? | ? | 19% | 10% | 0%
NC(N)=N/N=C/c1ccc(OCc2ccc(Cl)cc2)cc1 | / | ? | 6µM* | ? | 3.5µM* | ?
O=C(NNC(=O)C12CC3CC(CC(O)(C3)C1)C2)c1csc(N2CCOCC2)n1 | / | -3% | 0% | 9% | 1% | 2%
CCOC(=O)N1CCN(C(=O)c2cn(CC(C)C)c(=O)c3c2c2ccccc2n3C)CC1 | 2% | -9% | -9% | 18µM* | -1% | -6%
COc1cccc(C2C(=O)N(C3CCCCC3)CC(=O)N2CCc2ccc(OC)c(OC)c2)c1 (stereo not given) | / | / | 0% | / | / | /
COc1ccc2oc(C(=O)N3CCN(S(=O)(=O)c4cccc([N+](=O)[O-])c4)CC3)c(C)c2c1 | / | -14% | 2% | 7.3µM* | -1% | -2%
CSc1nc(NNC=O)cc(Oc2ccc(NC(C)=O)cc2)n1 | / | 1% | 4% | -2% | -1% | -1%
O=C(Nc1ccc(NC(=O)c2cccs2)c(Cl)c1)c1ccco1 | / | -2% | ? | -24% | 0% | -5%
COc1cccc(COc2ccc3ccc(=O)oc3c2)c1 | / | ? | 13µM* | ? | ? | 3.2µM*
SMILES | SMN2 splice enh | ELG1 genotoxic | FLuc modulator | ELG1 DNA repair | NPC1 promoter act | Rab9 prom act
COCCNC(=O)c1ccccc1NC(=O)c1cc(OC)cc(OC)c1 | -1% | -7% | -14% | ? | -5% | 1%
Cc1cc2nc(-c3ccc(SCC(=O)Nc4ccc(S(=O)(=O)N5CCCC5)cc4)nc3)[nH]c2cc1C | 13µM* | ? | 0.3µM* | ? | 2.5µM* | 2µM*
Cc1ccc(-c2cn(-c3ccccc3)c(SCC(=O)NC3CCS(=O)(=O)C3)n2)cc1C (stereo not given) | ? | ? | ? | ? | 3.2µM* | 2µM*
COc1ccc(-c2noc3c2-c2nc(-c4ccccc4F)sc2CC3)cc1 | / | -5% | 0% | 0% | -8% | -1%
S=c1[nH]nc(-c2cc(-c3ccccn3)nc3ccccc23)o1 | / | 0% | 4% | -5% | -2% | 0%
CC(=O)C(C)Oc1ccc2c3c(c(=O)oc2c1)CCCCC3 (stereo not given) | ? | 9.2µM* | 21µM* | ? | ? | 2.8µM*
COc1ccc(C#Cc2c(-c3ccccc3)n(-c3ccccc3)c3ccc(CO)cc23)cc1 | / | -6% | / | -13% | / | /
Cc1csc(=NC(=O)c2ccccc2)n1Cc1ccco1 | -26% | 1% | ? | ? | 13% | 17%
CCn1c(/C=N/n2cnnc2)nc2ccccc21 | -22% | 0% | 0% | 0% | 0% | 9%
Cc1cc(/C=C2/C(=N)N3C(=NC2=O)SN=C3S(C)(=O)=O)c(C)n1-c1ccccc1F | 13µM* | -3% | 0.3µM* | ? | 3.2µM* | 3.2µM*
CCOc1ccc(NC2=C(Cl)C(=O)N(Cc3ccccc3)C2=O)cc1 | / | -1% | 0% | -11% | -4% | 12%
COc1ccc(OC)c(NC(=O)CSC2=Nc3ccccc3C3=NC(CCC(=O)NCc4ccccc4)C(=O)N23)c1 (stereo not given) | / | / | -7% | / | / | /
CC(C)Cc1ccc(/C=C/C(=O)NC2CC2)cc1 | ? | 16µM* | 4.8µM* | ? | ? | 3.5µM*
COc1ccc(Cl)cc1CN1CCN(c2nc(C)cc(C)c2C#N)CC1 | -38% | -15% | -2% | -10% | -2% | -10%
CSC(=S)N/N=C/c1ccccc1 | 3% | -2% | 15µM* | 5% | -2% | -4%
Cc1cccc(/C=N/NC(=O)c2ccccc2OCc2cccc(Br)c2)n1 | / | -4% | 19µM* | 16µM* | 15% | 0%
O=C(CSc1ccc(-c2ccccn2)nn1)N1CCCc2ccccc21 | -11% | -4% | ? | -21% | -1% | 1%
CCc1ccc(NC(=O)C(C)n2nnc3sc(-c4ccccc4)cc3c2=O)cc1 (stereo not given) | 10% | / | -16% | / | / | /
Cc1ccc(C(=O)NC2CCc3ccccc3C2=O)cc1 (stereo not given) | 13µM* | 5% | 12µM* | ? | 2.5µM* | 2.2µM*
Cc1ccc(C(=O)CSc2cc(C)[nH]c(=O)n2)cc1 | / | ? | 13µM* | ? | 3.2µM* | 4µM*
O=C(Cc1cccs1)Nc1ccc(-c2nc3ccccc3[nH]2)cc1 | 18µM* | ? | 1.5µM* | ? | 1.8µM* | 1.6µM*
CSc1sc(C(=O)NNC(C)=O)c2c1C=CCC2 | / | 1% | 6% | 7% | 4% | 2%
O=S(=O)(Nc1nc2ccccc2nc1Nc1ccc(N2CCOCC2)cc1)c1cc(Cl)ccc1Cl | -72% | -4% | 15µM* | ? | -5% | -8%
CCCSC1=N/C(=C\C=C\c2ccco2)C(=O)S1 | -6% | 0% | 11µM* | 5% | -2% | 1%
Nc1ccc(C(=O)OCC(=O)N2CCOCC2)cc1[N+](=O)[O-] | 20µM* | ? | ? | ? | ? | ?
COc1ccc(NC(=O)N2CCC(n3c(C)nc4cccnc43)CC2)cc1OC | / | / | -2% | / | / | /
